The results in this text go back to PubChem BioAssay (EPA / NIEHS).

Holding throughout (details): mRNA level, 48 h; actives raise or lower the signal
Read-out in assay [1]: Insulin Like Growth Factor 1 (IGF1), IGF1 (gene 3479)
As to the kind of experiment: LTEA_HepaRG_IGF1: Life Technologies and Expression Analysis (LTEA) Assay for Insulin Like Growth Factor 1 (IGF1) using HepaRG (AID 2283506). The gist of the method:
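Differentiated HepaRG cells in serum-free induction medium, exposed 48 h in duplicate to 8 half-log concentrations up to 100 uM in 0.5% DMSO. IGF1 mRNA by Fluidigm qRT-PCR, normalised to ACTB, GAPDH and POLR2A.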

Read-out in assay [2]: Intercellular Adhesion Molecule 1 (ICAM1), ICAM1 (gene 3383)
Nature of the assay: LTEA_HepaRG_ICAM1: Life Technologies and Expression Analysis (LTEA) Assay for Intercellular Adhesion Molecule 1 (ICAM1) using HepaRG (AID 2283507). The gist of the method: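 Differentiated human HepaRG cells in serum-free induction medium exposed 48 h in duplicate to 8 half-log concentrations (top 100 uM, 0.5% DMSO). ICAM1 mRNA quantified by TaqMan qRT-PCR, normalized to ACTB, GAPDH and POLR2A; bidirectional fitting versus DMSO.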

Read-out in assay [3]: Insulin-like growth factor-binding protein 1 (IGFBP1), IGFBP1 (gene 3484)
As to the kind of experiment: LTEA_HepaRG_IGFBP1: Life Technologies and Expression Analysis (LTEA) Assay for Insulin-like growth factor-binding protein 1 (IGFBP1) using HepaRG (AID 2283508). The method in brief:
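HepaRG cells, plated 48 h then switched to serum-free induction medium, exposed in duplicate for 48 h to 8-point half-log series from 100 uM in 0.5% DMSO. mRNA measured by qRT-PCR, normalized to ACTB/GAPDH/POLR2A; bidirectional fit versus DMSO.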

Read-out in assay [4]: Interleukin 6 (IL6), IL6 (gene 3569)
As to the kind of experiment: LTEA_HepaRG_IL6: Life Technologies and Expression Analysis (LTEA) Assay for Interleukin 6 (IL6) using HepaRG (AID 2283509). The method in brief:
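HepaRG cells exposed in duplicate for 48 h to eight half-log concentrations, top 100 uM, in 0.5% DMSO serum-free induction medium. mRNA measured by qRT-PCR, normalized to ACTB, GAPDH and POLR2A. Bidirectional fit versus DMSO.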

Read-out in assay [5]: Interleukin 6 Receptor (IL6R), IL6R (gene 3570)
Nature of the assay: LTEA_HepaRG_IL6R: Life Technologies and Expression Analysis (LTEA) Assay for Interleukin 6 Receptor (IL6R) using HepaRG (AID 2283510). The gist of the method:
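Differentiated HepaRG cells, plated 48 h, then exposed in duplicate for 48 h in serum-free induction medium to 8 half-log concentrations (top 100 uM, 0.5% DMSO). IL6R mRNA measured by TaqMan qRT-PCR, normalized to ACTB/GAPDH/POLR2A; bidirectional fit vs DMSO.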

Read-out in assay [6]: Potassium channel subfamily K member 1 (KCNK1), KCNK1 (gene 3775)
Nature of the assay: LTEA_HepaRG_KCNK1: Life Technologies and Expression Analysis (LTEA) Assay for Potassium channel subfamily K member 1 (KCNK1) using HepaRG (AID 2283511). The gist of the method: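 Differentiated HepaRG cells, 48 h exposure in serum-free induction medium with 0.5% DMSO; 8 concentrations, half-log from 100 uM, duplicate. KCNK1 mRNA by qRT-PCR, normalized to ACTB, GAPDH, POLR2A; bidirectional fit vs DMSO.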

Read-out in assay [7]: Keratin 19 (KRT19), KRT19 (gene 3880)
As to the kind of experiment: LTEA_HepaRG_KRT19: Life Technologies and Expression Analysis (LTEA) Assay for Keratin 19 (KRT19) using HepaRG (AID 2283512). The gist of the method: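 Differentiated HepaRG cells in serum-free induction medium, exposed 48 h in duplicate to 8 half-log concentrations up to 100 uM in 0.5% DMSO. KRT19 mRNA by qRT-PCR, normalized to ACTB, GAPDH, POLR2A; bidirectional fit vs DMSO.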

Read-out in assay [8]: JUN Transcription Factor, JUN (gene 3725)
Nature of the assay: LTEA_HepaRG_JUN: Life Technologies and Expression Analysis (LTEA) Assay for JUN Transcription Factor using HepaRG (AID 2283513). The gist of the method:
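HepaRG cells, 48 h post-plating, exposed 48 h in serum-free induction medium to 8-point half-log series (top 100 uM, 0.5% DMSO), duplicate; mRNA by qRT-PCR (TaqMan, Fluidigm), normalized to ACTB/GAPDH/POLR2A; bidirectional fit vs DMSO.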

Read-out in assay [9]: Lipase C (LIPC), LIPC (gene 3990)
As to the kind of experiment: LTEA_HepaRG_LIPC: Life Technologies and Expression Analysis (LTEA) Assay for Lipase C (LIPC) using HepaRG (AID 2283514). The method in brief:
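HepaRG cells, 48 h after plating, treated in duplicate for 48 h in serum-free induction medium over 8 half-log concentrations from 100 uM, 0.5% DMSO. LIPC mRNA by TaqMan qRT-PCR normalized to ACTB/GAPDH/POLR2A; bidirectional fit versus DMSO.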

Read-out in assay [10]: Lipoprotein lipase (LPL), LPL (gene 4023)
Nature of the assay: LTEA_HepaRG_LPL: Life Technologies and Expression Analysis (LTEA) Assay for Lipoprotein lipase (LPL) using HepaRG (AID 2283515). The method in brief:
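Differentiated HepaRG cells, plated 48 h, then exposed 48 h in serum-free induction medium to 8 concentrations (top 100 uM, half-log steps) in 0.5% DMSO, duplicate. LPL mRNA measured by qRT-PCR, normalized to ACTB, GAPDH and POLR2A.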

Read-out in assay [11]: matrix metalloproteinase-10 (MMP10), MMP10 (gene 4319)
Nature of the assay: LTEA_HepaRG_MMP10: Life Technologies and Expression Analysis (LTEA) Assay for matrix metalloproteinase-10 (MMP10) using HepaRG (AID 2283517). The method in brief:
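Differentiated HepaRG cells in serum-free induction medium exposed 48 h in duplicate to 8-point half-log series up to 100 uM in 0.5% DMSO. mRNA quantified by qRT-PCR, normalised to ACTB, GAPDH, POLR2A; bidirectional fit versus DMSO.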

Read-out in assay [12]: Paternally Expressed 10 (PEG10), PEG10 (gene 23089)
Nature of the assay: LTEA_HepaRG_PEG10: Life Technologies and Expression Analysis (LTEA) Assay for Paternally Expressed 10 (PEG10) using HepaRG (AID 2283520). The method in brief: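 Differentiated HepaRG cells exposed 48 h in serum-free induction medium to eight half-log concentrations topping at 100 uM, 0.5% DMSO, in duplicate. PEG10 mRNA quantified by TaqMan qRT-PCR, normalized to ACTB, GAPDH and POLR2A; bidirectional fit versus DMSO.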

Read-out in assay [13]: Nuclear factor NF-kappa-B p105 subunit (Homo sapiens) (UniProt P19838)
Nature of the assay: LTEA_HepaRG_NFKB1: Life Technologies and Expression Analysis (LTEA) Assay for Nuclear Factor Kappa B Subunit 1 (NFKB1) using HepaRG (AID 2283521).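 Further: TaqMan qRT-PCR transcript normalised to ACTB GAPDH and POLR2A housekeeping genes.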 The gist of the method:
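NFKB1 transcript was measured by TaqMan qRT-PCR on Fluidigm arrays, normalised to three housekeeping genes and fitted in both directions against 0.5% DMSO. HepaRG cells were dosed in duplicate for 48 h in serum-free induction medium, eight half-log steps from 100 uM.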

Read-out in assay [14]: Protein phosphatase 2A (PPP2R4), PTPA (gene 5524)
As to the kind of experiment: LTEA_HepaRG_PPP2R4: Life Technologies and Expression Analysis (LTEA) Assay for Protein phosphatase 2A (PPP2R4) using HepaRG (AID 2283522). The gist of the method:
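Differentiated human HepaRG cells in serum-free induction medium were exposed 48 h to 8 concentrations (top 100 µM, half-log steps, duplicate) in 0.5% DMSO. PPP2R4 mRNA was measured by TaqMan qRT-PCR, normalised to ACTB, GAPDH and POLR2A, and fitted bidirectionally versus DMSO.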

Read-out in assay [15]: Phosphatase and tensin (PTEN), PTEN (gene 5728)
Nature of the assay: LTEA_HepaRG_PTEN: Life Technologies and Expression Analysis (LTEA) Assay for Phosphatase and tensin (PTEN) using HepaRG (AID 2283523). The method in brief: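 HepaRG cells, 48 h after plating, exposed in duplicate for 48 h in serum-free induction medium to 8 half-log concentrations up to 100 uM (0.5% DMSO). PTEN mRNA by qRT-PCR, normalized to ACTB, GAPDH, POLR2A; bidirectional fit versus DMSO.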

Read-out in assay [16]: solute carrier (SLC22A1), SLC22A1 (gene 6580)
Nature of the assay: LTEA_HepaRG_SLC22A1: Life Technologies and Expression Analysis (LTEA) Assay for solute carrier (SLC22A1) using HepaRG (AID 2283524). The method in brief:
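Differentiated human HepaRG cells in serum-free induction medium, exposed 48 h in duplicate to 8-point half-log series from 100 µM top in 0.5% DMSO. SLC22A1 mRNA by TaqMan qRT-PCR normalized to ACTB, GAPDH, POLR2A; bidirectional fit versus DMSO.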

Read-out in assay [17]: Pyruvate Dehydrogenase Kinase 4 (PDK4), PDK4 (gene 5166)
As to the kind of experiment: LTEA_HepaRG_PDK4: Life Technologies and Expression Analysis (LTEA) Assay for Pyruvate Dehydrogenase Kinase 4 (PDK4) using HepaRG (AID 2283525). The method in brief:
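HepaRG cells plated 48 h, then switched to serum-free induction medium and exposed in duplicate for 48 h to 8 half-log concentrations from 100 uM in 0.5% DMSO. PDK4 mRNA measured by qRT-PCR, normalized to ACTB, GAPDH and POLR2A; bidirectional fit versus DMSO.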

Read-out in assay [18]: MicroRNA 122 (MIR122), gene 406906
As to the kind of experiment: LTEA_HepaRG_MIR122: Life Technologies and Expression Analysis (LTEA) Assay for MicroRNA 122 (MIR122) using HepaRG (AID 2283516). Further: the transcript read is the microRNA miR-122. The gist of the method:
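Differentiated human HepaRG cells in serum-free induction medium exposed 48 h to 8 half-log concentrations from 100 uM in 0.5% DMSO, duplicate. MIR122 quantified by Fluidigm TaqMan qRT-PCR, normalised to ACTB, GAPDH, POLR2A; fold change fitted bidirectionally versus DMSO.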

Read-out in assay [19]: matrix metalloproteinase-3 (MMP3), MMP3 (gene 4314)
As to the kind of experiment: LTEA_HepaRG_MMP3: Life Technologies and Expression Analysis (LTEA) Assay for matrix metalloproteinase-3 (MMP3) using HepaRG (AID 2283519). The gist of the method:
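HepaRG cells (~100,000/well) in serum-free induction medium were dosed in duplicate for 48 h with an 8-point half-log series from 100 uM, 0.5% DMSO. MMP3 mRNA was quantified by Fluidigm TaqMan qRT-PCR, normalized to three housekeeping genes.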

Calls of active or inactive are those of the source. How the source made its calls: active means hit-call score of the fitted dose curve at least 0.9, where 1 is the maximum; inactive means score below 0.9.

Chain of Nuclear factor NF-kappa-B p105 subunit (Homo sapiens) (P19838 whole entry, looked up): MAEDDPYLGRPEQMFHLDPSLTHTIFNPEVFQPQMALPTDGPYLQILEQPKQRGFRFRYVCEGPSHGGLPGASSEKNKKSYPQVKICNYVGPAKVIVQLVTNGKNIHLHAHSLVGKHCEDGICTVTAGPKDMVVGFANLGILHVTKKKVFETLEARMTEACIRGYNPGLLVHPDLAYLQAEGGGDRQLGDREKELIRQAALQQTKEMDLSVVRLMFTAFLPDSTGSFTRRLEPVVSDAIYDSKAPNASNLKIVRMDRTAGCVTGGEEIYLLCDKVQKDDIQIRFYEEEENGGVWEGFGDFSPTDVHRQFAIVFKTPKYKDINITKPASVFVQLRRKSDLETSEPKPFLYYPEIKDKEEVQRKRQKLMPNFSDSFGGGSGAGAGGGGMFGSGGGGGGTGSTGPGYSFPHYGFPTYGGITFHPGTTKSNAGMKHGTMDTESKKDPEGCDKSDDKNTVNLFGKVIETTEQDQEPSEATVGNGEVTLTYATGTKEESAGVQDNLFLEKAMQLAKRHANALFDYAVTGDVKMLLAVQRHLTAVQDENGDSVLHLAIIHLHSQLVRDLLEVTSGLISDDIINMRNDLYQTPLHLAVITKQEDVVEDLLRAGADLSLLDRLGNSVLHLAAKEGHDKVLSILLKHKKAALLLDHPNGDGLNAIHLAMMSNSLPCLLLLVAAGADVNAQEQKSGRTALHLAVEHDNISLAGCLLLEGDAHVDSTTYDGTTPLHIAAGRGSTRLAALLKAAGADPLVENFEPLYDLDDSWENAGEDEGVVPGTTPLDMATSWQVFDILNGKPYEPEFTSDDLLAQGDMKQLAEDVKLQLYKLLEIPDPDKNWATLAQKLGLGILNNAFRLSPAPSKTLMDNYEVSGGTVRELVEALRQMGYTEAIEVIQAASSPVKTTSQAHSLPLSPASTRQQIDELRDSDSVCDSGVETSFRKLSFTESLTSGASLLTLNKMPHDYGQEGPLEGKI

With `Cc1cc2c(cc1C(F)(F)F)N(C(=O)Nc1ccc(Oc3cccnc3C)nc1)CC2`, the outcome in assay [1], in assay [2], in [3], in [4], in [5] and in [6] was inactive. In addition, the outcome in assay [7], in assay [8], in [12], in [13], in assay [14] and in assay [15] was inactive. Besides, the result in [17] was inactive. Besides, the AC50 was 46 µM (active) in assay [9], 80.4 µM (active) in assay [10], 26.8 µM (active) in [11] and 30.1 µM (active) in [16].
Consider `CCOC(=O)O[C@H](C)OC(=O)c1ccc2c(c1)cc(C(=O)NC1CCN(C(C)C)CC1)n2Cc1cc(-c2ccc(Cl)s2)on1`, for which the result in assay [1], in [2], in assay [3], in assay [4], in [5] and in [6] was inactive. The result in assay [8], in assay [9], in assay [10], in assay [18], in assay [11] and in [12] was inactive. In addition, the call in [13], in [14], in assay [15], in assay [16] and in assay [17] was inactive. Also, the AC50 in assay [19] is 47.2 µM (active).
Regarding `CCN(Cc1cccc(S(=O)(=O)O)c1)c1ccc(C(=C2C=CC(=[N+](CC)Cc3cccc(S(=O)(=O)O)c3)C=C2)c2ccccc2S(=O)(=O)[O-])cc1`, the compound was called inactive in [1], in assay [2], in assay [3], in assay [4], in assay [5] and in [6]. The outcome in assay [7], in [8], in assay [9], in [10], in [11] and in assay [19] was inactive. Besides, the call in assay [12], in assay [13], in assay [14], in assay [15], in [16] and in assay [17] was inactive.
